According to PubChem BioAssay AID2289 (National Center for Advancing Translational Sciences (NCATS), 2010):
About 3,300 (0.97%) of roughly 340,000 compounds were called active. Inconclusive results (about 9%) are left out. Calls come from the whole dose curve; as a rule, active = well fitted inhibition curve with a large enough effect; inconclusive = small, poorly fitted or top-dose-only effect, or effect the other way; inactive = flat fitted curve, though single readings scatter. Some of the results follow.

Assay: qHTS Assay for Modulators of miRNAs and/or Inhibitors of miR-21; note: nearly all actives have a fitted effect of over 55% in size
Conditions: HeLa miR-21-FLuc reporter, luciferase luminescence, 48 h; actives lower the signal
Description: MLSCN Grant: 1 R21 NS059478-01 Assay Provider: Qihong Huang, The Wistar Institute NCGC Assay Overview: MicroRNAs (miRNAs) are endogenously encoded small (~20-25 nucleotides), nonprotein-coding RNAs that are involved in post-transcriptional repression of target messenger RNAs (mRNAs) (Le and Hannon, 2004). Estimated to be involved in the regulation of 30% of all protein-coding mRNAs (Filipowicz et al., 2008), miRNAs play a significant role in many biological processes including cellular differentiation and tissue development (Ghildiyal and Zamore, 2009).
NCGC Assay Protocol Summary: Reagents: HeLa cells stably expressing firefly luciferase (FLuc) under the control of a CMV promoter (upstream) and a miR-21 binding sequence directly downstream of the gene. These cells endogenously express miR-21. Control compounds used were compound C3 (provided by collaborator), N6-phenyladenosine (MP Biomedicals, 0215379625), and DMSO. Assay Summary: 6uL of HeLa miR-21-FLuc cells in assay buffer (DMEM, Invitrogen #21063-029; 10% FBS, HyClone #SH30071.03) were dispensed at 2000cells/well (3.3 x 10^5 cells/mL) into Greiner solid-white TC-treated 1536-well plates using a Multidrop Combi (Thermo Fisher Scientific). Plates were incubated for one hour at 37 degree Celsius, 95% humidity, 5% CO2. These assay plates were then treated with 23nL of compound or DMSO using a Kalypsys pin tool, which allows for delivery of a 24-point titration of each compound to the assay plate, with a final compound concentration ranging from approximately 40uM to 5pM. Assay plates were then incubated for 48 hours. After incubation, plates were allowed to come to RT for one hour prior to delivery of 3uL of 3X luciferase detection reagent. After a 15 minute incubation to allow for cell lysis, luciferase activity was measured using a ViewLux CCD imager (PerkinElmer), with an average exposure time of 2-12 seconds. Keywords: NIH Roadmap, MLPCN, MLSMR, qHTS, miR-21, microRNA, firefly luciferase, FLuc.
Potency is the fitted concentration of half-maximal effect.

SMILES | Potency
COc1ccc(-c2n[nH]c(=S)n2-c2ccc3c(c2)OCCO3)cc1OC | 16.5 µM (active)
CC(C)(C)n1cc(C(=O)c2ccc3ccccc3c2O)cn1 | 0.233 µM (active)
BrCC1C[n+]2c(SCc3ccccc3)nc3sc4c(c3c2O1)CCCC4 (centres undefined) | 16.5 µM (active)
O=C(Oc1ccc2cc(Br)ccc2c1)N1CCCCCC1 | 4.14 µM (active)
COc1ccc2nc(NC3=NCCN3)sc2c1 | 1.65 µM (active)
O=c1cc(-c2ccc(O)c(O)c2)oc2cc(O)cc(O)c12 | 3.29 µM (active)
Cc1ccc(NC(=O)O/N=C/c2cccc([N+](=O)[O-])c2)cc1 | 16.5 µM (active)
O=C(Nc1nc2c(s1)CCCCCC2)Nc1ccc(F)cc1F | 0.329 µM (active)
CN(CC(=O)N1CCc2ccccc21)S(=O)(=O)c1cccs1 | 5.85 µM (active)
CN(C)C(=O)Oc1ccc2c(c1)O/C(=C\c1ccccc1)C2=O | 4.65 µM (active)
Cc1ccc(NN=C2C(=O)OC(C)(C)OC2=O)c(C)c1 | 11.7 µM (active)
Nc1nc(SCc2ccc(Cl)cc2Cl)n[nH]1 | 14.7 µM (active)
COc1ccc(-c2cc(=NCC(=O)O)c3ccccc3o2)cc1 | 3.69 µM (active)
O=c1c2ccccc2nc(Cc2ccccc2)n1-c1ccccc1 | 5.85 µM (active)
c1ccc(CN2CCc3nc4ccccc4cc3C2)cc1 | 14.7 µM (active)
Cc1cc(C(=O)Nc2ccc3c(c2)OCCO3)nn1C(C)(C)C | 5.85 µM (active)
CCN(CC)C(=O)Oc1ccc2cc(Br)ccc2c1 | 11.7 µM (active)
COC(=O)C(O)(c1ccc(NC(=O)NC2CCCCC2)cc1)C(F)(F)F (centres undefined) | 8.26 µM (active)
c1ccc2c(CN3CCCCCC3)c[nH]c2c1 | 2.93 µM (active)
O=c1oc2ccccc2n1CCCOc1ccccc1 | 13.1 µM (active)
COc1ccc(CCN2CCCC(CN(C)C(=O)c3cc(C)oc3C)C2)cc1 (centres undefined) | 4.65 µM (active)
COc1ccc(-c2cc(=NCCC(=O)O)c3cc(C)ccc3o2)cc1 | 0.656 µM (active)
Cc1ccc(-c2cc(NC(=O)c3ccccc3)on2)cc1 | 2.93 µM (active)
Cc1cccc(N=Nc2ccc(N(C)C)cc2)c1 | 2.93 µM (active)
Cc1ccc(-c2nn(Cc3ccccc3)cc2C=O)cc1 | 6.56 µM (active)
CCCCN1CC(O)=C(c2nc3ccccc3s2)C1=N | 6.56 µM (active)
CC1CCc2c(sc3nc(CSc4n[nH]c(N)n4)[nH]c(=O)c23)C1 (centres undefined) | 16.5 µM (active)
CCCCn1c(O)c(/C(C)=N/NC(=O)Nc2ccccc2)c(=O)[nH]c1=O | 11.7 µM (active)
O=C(NCC(c1cccnc1)N1CCOCC1)Oc1ccccc1 (centres undefined) | 16.5 µM (active)
